In the library only some 1.2% were active in any assay of this set; here they are far more common.
RAD52 inh = RAD52 (human) annealing inhibition. P43351. recombinant RAD52 DNA annealing, FRET fluorescence. inhibition, % at 18.7 µM. 360,000 tested, 0.46% active. AID 651710;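 active = every replicate showing at least 50% inhibition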
NSD2 HMT inh = inhibitors of human histone methyltransferase NSD2 | O96028 | NSD2 peptide methylation, AlphaScreen, 120 min | inhibition, % at 12.5 µM | 310,000 tested, 0.54% active; in the data active = inhibition above about 50%
Target sequence (O96028 whole entry, looked up): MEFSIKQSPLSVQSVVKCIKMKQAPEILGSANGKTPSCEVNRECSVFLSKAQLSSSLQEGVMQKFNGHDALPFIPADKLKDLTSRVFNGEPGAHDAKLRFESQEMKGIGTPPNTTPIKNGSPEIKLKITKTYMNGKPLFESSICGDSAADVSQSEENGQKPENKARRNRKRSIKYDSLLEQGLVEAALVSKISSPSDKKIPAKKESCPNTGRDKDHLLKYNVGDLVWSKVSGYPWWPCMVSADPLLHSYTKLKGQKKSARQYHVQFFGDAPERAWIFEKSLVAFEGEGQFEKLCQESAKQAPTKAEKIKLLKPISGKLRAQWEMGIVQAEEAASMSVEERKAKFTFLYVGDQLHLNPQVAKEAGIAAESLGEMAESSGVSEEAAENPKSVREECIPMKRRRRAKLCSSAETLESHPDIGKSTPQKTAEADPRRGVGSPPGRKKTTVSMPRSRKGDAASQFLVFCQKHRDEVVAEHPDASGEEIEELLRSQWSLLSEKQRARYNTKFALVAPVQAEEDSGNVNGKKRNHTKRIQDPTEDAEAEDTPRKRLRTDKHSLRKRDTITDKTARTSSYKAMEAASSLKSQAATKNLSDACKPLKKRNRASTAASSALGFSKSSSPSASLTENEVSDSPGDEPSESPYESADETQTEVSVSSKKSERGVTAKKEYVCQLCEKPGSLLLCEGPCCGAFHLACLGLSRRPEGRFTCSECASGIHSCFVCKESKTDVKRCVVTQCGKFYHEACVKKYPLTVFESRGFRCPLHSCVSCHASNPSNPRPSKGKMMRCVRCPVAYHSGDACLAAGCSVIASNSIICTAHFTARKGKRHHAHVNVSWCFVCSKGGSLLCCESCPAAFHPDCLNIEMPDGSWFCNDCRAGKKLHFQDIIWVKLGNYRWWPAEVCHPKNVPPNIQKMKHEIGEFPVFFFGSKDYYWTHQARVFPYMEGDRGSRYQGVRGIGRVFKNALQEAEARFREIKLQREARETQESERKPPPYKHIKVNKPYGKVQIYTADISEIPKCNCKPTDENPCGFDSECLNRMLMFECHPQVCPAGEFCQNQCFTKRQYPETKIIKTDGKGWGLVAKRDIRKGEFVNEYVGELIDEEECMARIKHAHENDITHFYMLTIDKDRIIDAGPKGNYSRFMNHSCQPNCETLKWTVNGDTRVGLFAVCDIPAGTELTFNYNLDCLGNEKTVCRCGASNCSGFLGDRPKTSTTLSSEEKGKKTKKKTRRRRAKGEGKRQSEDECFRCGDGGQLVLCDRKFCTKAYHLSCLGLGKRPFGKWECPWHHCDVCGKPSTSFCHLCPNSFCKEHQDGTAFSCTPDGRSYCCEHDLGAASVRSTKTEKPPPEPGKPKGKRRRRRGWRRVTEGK
CASP6 VEID inh = inhibitors of human caspase-6 | purified caspase-6, Z-VEID-R110 cleavage fluorescence | inhibition, % at 12.5 µM | 350,000 tested, 0.53% active;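 active = mean inhibition across replicates at least about 35%, with every replicate also reaching that limit, limit read from the data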;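 also: 0% = median of neutral control wells and 100% = no fluorescence left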
RAD54 branch = blocks human RAD54 Holliday junction branch migration; FAM/BHQ fluorescence; inhibition, % at 10.4 µM; 360,000 tested, 0.14% active;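 active = mean normalized replicate activity at least 40 and at least half of replicates scoring 40 or more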;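 also: 0% = median of neutral control wells and 100% = median of positive control wells; inhibitors cause a drop in the FAM fluorescence signal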
Glyco luc inh = N-linked glycosylation inhibition | D54 ERlucT glycosylation luciferase reporter, 24 h; percent of 100 nM tunicamycin response | reporter increase, % at 12.5 µM | 360,000 tested, 0.23% active;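 active = mean luciferase reporter signal, scaled so untreated is 0 and the glycosylation-blocking control 100, at or above a set limit in every replicate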;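 also: luciferase carries N-glycosylation sites so blocking glycosylation raises the light; 0% = median of neutral control wells and 100% = median of 100 nM tunicamycin wells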
Starred values were filed as active, the others as inactive; i = inactive; x = no result shown.

SMILES	RAD52 inh	NSD2 HMT inh	CASP6 VEID inh	RAD54 branch	Glyco luc inh
Cc1noc(C)c1NC(=O)N(C)C[C@H]1Oc2ccc(NS(=O)(=O)c3ccc(Cl)cc3)cc2CC(=O)N([C@@H](C)CO)C[C@H]1C	15.3	x	1.0	1.7	x
O=C(O)c1ccccc1Nc1cc(Cl)c2nonc2c1[N+](=O)[O-]	-21.6	45.1	2.7	-5.1	1.9
CCCCCC(=O)Nc1cc(S(=O)(=O)N2CCCCC2)ccc1N1CCCCC1	-2.8	-1.2	4.1	-5.3	-9.6
OC(CNC1CCCCCC1)COc1cccc2ccccc12 (stereo not given)	-14.4	19.0	-3.0	17.3	0.4
CCCC(=O)Nc1ccc2c(c1)OC[C@@H](C)N(CCC(F)(F)F)C[C@H](C)[C@@H](OC)CN(C)C2=O	6.9	x	-1.4	-1.7	x
CCCNC(=O)N1C[C@H]2[C@@H](c3ccccc31)[C@H](CO)N2C(=O)C1CCOCC1	x	x	x	11.0	x
Cc1ccc(C(c2cc(Cl)c3cccnc3c2O)N2CCN(C)CC2)cc1 (stereo not given)	x	x	x	8.5	43.3*
CN(C)CC(=O)N[C@@H]1C=C[C@@H](CC(=O)O)O[C@@H]1CO	-10.8	x	1.3	x	x
CN(C)c1ccc(CNCCC(Cc2ccccc2)c2ccco2)cc1 (stereo not given)	-16.0	57.0*	-1.2	7.2	0.6
O=C(C[C@H]1CC[C@@H]2[C@H](COC[C@@H](O)CN2S(=O)(=O)c2ccc(F)cc2)O1)NCC1CCCCC1	88.7*	x	-0.3	8.2	x
O=C1NC(=O)C(=Cc2ccco2)S1	-43.2	14.4	49.0*	-3.5	0.1
COc1ccc(NC(=O)Nc2ccc3c(c2)[C@@H]2C[C@H](CC(=O)NC4CCCC4)O[C@H](CO)[C@@H]2O3)cc1	2.7	x	-0.7	-2.8	x
N#C/C(=C/c1ccc(O)c(O)c1)c1nc2ccccc2[nH]1	-30.9	66.7*	34.1	-14.9	1.8
Cn1c(=O)[nH]c(=O)c2c1nc(N(CCO)Cc1ccccc1)n2CCCc1ccccc1	2.1	x	-1.1	-6.8	41.2*
C[C@H](CO)N1C[C@H](C)[C@@H](CN(C)C(=O)c2ccccn2)Oc2ncc(C3=CCCCC3)cc2C1=O	-3.4	x	-1.0	-1.7	x
O=C1/C(=C/c2ccco2)CCC1C1CCCC1 (stereo not given)	-21.9	3.4	1.5	x	-1.5
Cc1[nH]nc2c1C(c1ccc(-c3ccccc3C#N)o1)C(C#N)=C(N)O2 (stereo not given)	x	x	x	-0.5	25.4*
O=S(=O)([N-]c1nc2ccccc2nc1-n1cc[n+](Cc2ccccc2)c1)c1ccc(Br)cc1	-3.1	4.5	-3.1	4.4	48.3*
CCOC(=O)C1Nc2ccc(C(=O)O)cc2C2C=CCC12 (stereo not given)	-99.4	100.0*	22.7	-33.4	-0.2
CCc1cn([C@H]2C[C@H](O)[C@@H](CO)O2)c(=O)[nH]c1=O	1.4	x	0.1	4.4	0.2
CCOC(=O)c1c(C)oc2c1c(C=NCCO)c(O)c1ccccc12	-21.9	100.6*	8.2	x	3.6
O=C(C[C@H]1CC[C@@H]2[C@H](COC[C@H](O)CN2Cc2cc(F)ccc2F)O1)NCc1ccc(F)cc1	4.5	x	-1.7	4.9	x
Cc1noc(C)c1NC(=O)N(C)C[C@H]1Oc2ccc(NC(=O)c3ccncc3)cc2CC(=O)N([C@@H](C)CO)C[C@@H]1C	-6.3	x	-0.4	-5.9	x
O=C(O)/C(=C/c1ccco1)NC(=O)c1ccccc1	-31.5	5.2	37.4*	0.4	3.9
O=C(/C=C/c1ccc(Cl)cc1)Nc1nccs1	-26.1	15.7	63.6*	x	-12.0
SMILES	RAD52 inh	NSD2 HMT inh	CASP6 VEID inh	RAD54 branch	Glyco luc inh
O=C(COC(=O)c1ccc([N+](=O)[O-])o1)Nc1ccc(F)cc1	-5.3	-0.1	55.3*	6.3	0.6
CC(C)NC(=O)Nc1ccc2c(c1)C(=O)N([C@H](C)CO)C[C@@H](C)[C@H](CN(C)C(=O)NC(C)C)O2	9.9	x	3.8	-1.6	x
CC(C)NC(=O)N(C)C[C@@H]1Oc2ccc(NC(=O)C3CCCCC3)cc2C(=O)N([C@@H](C)CO)C[C@@H]1C	4.1	x	-1.1	-11.8	x
COc1cc(F)ccc1-c1csc(C(NC(C)=O)c2ccccc2)n1 (stereo not given)	-11.1	-0.7	3.7	-7.5	50.2*
COc1ccc(C(=O)/C=C/c2ccc(OCc3ccccc3)cc2)cc1CSCC(=O)O	-9.0	35.4	43.9*	11.5	1.2
CC(NC(=O)CCC(=O)Nc1ccccc1O)c1ccccc1 (stereo not given)	-16.8	-0.8	0.3	-2.0	0.3
COc1ccccc1C#Cc1ccc([C@H]2[C@H](CO)N3CCCCN(C(=O)C4CCCC4)C[C@@H]23)cc1	55.7*	x	-1.2	-0.9	x
COC(=O)c1c(N)n(CCCN2CCOCC2)c2nc3ccccc3nc12	x	1.9	x	79.3*	10.6
CC(=O)N1[C@@H]2Cn3c(ccc(-c4ccccc4)c3=O)[C@H]1[C@@H](C(=O)N1CCCCC1)[C@@H]2CO	58.9*	x	1.8	5.8	x
COc1ccc(CN(C)C[C@H]2OCCCC[C@H](C)Oc3ccc(NC(=O)Cc4ccccc4)cc3C(=O)N([C@@H](C)CO)C[C@@H]2C)cc1	x	x	x	2.7	x
COc1ccc(C#Cc2ccc3c(c2)[C@H]2[C@H](CCN2S(=O)(=O)c2cccc(OC)c2)[C@H](CO)N3C)cc1	62.1*	x	-0.1	7.7	x
O=c1ccc(-c2ccc(S(=O)(=O)Nc3cccc([N+](=O)[O-])c3)s2)n[nH]1	-15.7	4.6	36.5*	-6.5	2.1
CN(C)/N=C/C=C1\CCC/C(=C\c2ccc(F)c(F)c2)C1=O	-36.9	-0.1	-0.3	x	32.3*
CN1C(=O)CC(Sc2ccccc2C(=O)O)C1=O (stereo not given)	3.9	-2.2	35.3*	2.0	3.6
Cc1noc(C)c1NC(=O)N(C)C[C@H]1Oc2c(NS(=O)(=O)c3cn(C)cn3)cccc2C(=O)N([C@@H](C)CO)C[C@@H]1C	-5.3	x	7.3	0.3	x
COc1ccc(Cl)cc1S(=O)(=O)Nc1ccc2c(c1)n(C)c(=O)n2C	-19.9	-0.7	0.1	14.1	58.3*
Cc1cc(C(=O)Nc2cccc3c2O[C@H](CN(C)C(=O)Nc2ccccc2)[C@H](C)CN([C@@H](C)CO)C3=O)n(C)n1	1.6	x	1.0	-5.4	x
COc1ccc(N(C(=O)c2snc(C(N)=O)c2N)C(C(=O)NC2CCCC2)c2ccco2)c(OC)c1 (stereo not given)	-11.4	4.8	62.8*	7.6	-1.2
CCCNC(=O)Nc1ccc2c(c1)OC[C@@H](C)N(C(=O)CC)C[C@H](C)[C@H](OC)CN(C)C2=O	-4.9	x	x	-0.8	x
Cc1noc(C)c1NC(=O)N[C@@H]1C=C[C@H](CC(=O)NCc2ccc(Cl)c(Cl)c2)O[C@@H]1CO	3.7	x	0.7	x	x
O=C(O)CSc1c2c(nc3cc(C(=O)Nc4cccc(C(F)(F)F)c4)ccc13)CCC2	-28.3	1.6	79.1*	-16.7	3.8
O=C(CCN1C(=O)/C(=C\c2cccs2)SC1=S)Nc1ccc(C(=O)O)cc1	-154.7	5.2	4.7	-6.9	-1.1
Cn1c(SCC(=O)c2ccc(F)cc2)ncc(C(=O)Nc2ccccc2)c1=O	-2.2	-1.1	-2.8	8.9	36.1*
Cc1c(C(=O)N/N=C/c2cccnc2)sc(N)c1C#N	-12.9	-1.0	3.2	-2.5	40.5*
CCCNC(=O)N1CC2(C1)[C@@H](c1ccccc1)[C@H](CO)N2Cc1ccc(F)cc1	-22.0	x	1.5	x	x

Compound activity deposited in PubChem by Broad Institute.
